Records with an inconclusive call do not appear. Values without a mark were called inactive. The source made the active and inactive calls. The call rests on the fitted dose curve; in most records, active means well fitted inhibition curve with a large enough effect; inconclusive means small, poorly fitted or top-dose-only effect; inactive means flat fitted curve, though single readings scatter.
target: Calcium and integrin-binding protein 1 (Homo sapiens) (UniProt Q99828); test: Primary qHTS for Identification of Calcium Integrin Binding Protein 1 (CIB1) Competitor (AID 1508620); settings: CIB1-GST / FITC-alphaIIb peptide fluorescence polarization; series mostly up to 114 µM; activity change, negative = inhibition: at the top concentration; further: top concentration of the series differs between compounds
In short: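 Fluorescence polarization competition: GST-tagged CIB1 (1 uM final) preincubated with compound 15 min at room temperature, then FITC-labelled alphaIIb peptide (100 nM final) added. After 15 min at room temperature, polarization read at Ex 480/Em 540.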
On the % scale 0 is the no-effect control and ±100 the full control effect.

Sequence of Calcium and integrin-binding protein 1 (Homo sapiens) (Q99828 whole entry, looked up): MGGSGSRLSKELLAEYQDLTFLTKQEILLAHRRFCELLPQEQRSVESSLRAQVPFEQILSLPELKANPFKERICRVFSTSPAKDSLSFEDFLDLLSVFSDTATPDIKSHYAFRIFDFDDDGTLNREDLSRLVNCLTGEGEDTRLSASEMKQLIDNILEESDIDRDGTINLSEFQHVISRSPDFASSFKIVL

SMILES	activity change, negative = inhibition [%]	Potency
COc1ccc(-c2nnc3n2N=C(c2ccccc2OC)CS3)cc1OC	-5.83	–
O=C(/C=C/c1c(F)c(F)c(F)c(F)c1F)Nc1cccc([S+](=O)([O-])Nc2ccccc2F)c1	-15	–
N[C@H]1CCN(c2cnc3c(O)ccc(C(=O)O)c3c2)C1	-13	–
CC(=O)Nc1sc2c(c1-c1ccc(C(N)=O)cc1)CCNC2	-3.23	–
COc1ccc(NC(=S)N2CCN(c3cccc(C(F)(F)F)c3)CC2)nc1	6.16	–
c1cncc(CNc2ncnc3ccc(-c4ccco4)cc23)c1	-12.9	–
Cc1ccc(S(=O)(=O)NC(N)=NCCC[C@@H](N)C(=O)Nc2cc(C(F)(F)F)ccc2Cl)cc1	-4.65	–
O=C(Cc1nnc(-c2cc3ccccc3[nH]2)s1)Nc1cc(C(F)(F)F)ccc1Cl	–	inactive
COc1ccnc(NC(=S)N2CCN(c3ncc(C(F)(F)F)cc3Cl)CC2)c1	-13.4	–
O=C1NS(=O)(=O)c2cc(Br)ccc21	0.685	–
CCOC(=O)c1c(-c2ccccc2)no[n+]1[O-]	1.11	–
COc1ccc(C2=Nn3c(nnc3-c3ccccc3O)SC2)c(OC)c1	-1.79	–
Cn1c(SCC(=O)c2cc3ccccc3o2)nnc1-c1ccccc1	1.04	–
COc1ccccc1NC(=O)C(OC(=O)CNC(=O)c1ccccc1)c1ccccc1 (stereo not drawn)	7.74	–
Cc1cccc(-c2csc3ncnc(Sc4nnnn4C)c23)c1	2.81	–
Cc1ccc(-c2ccc(C(C)Nc3nc(-c4ccccc4C(C)C)ncc3C)cc2)cn1 (stereo not drawn)	2.57	–
CNC(=O)C1=C(C)NC(Nc2nc3ccccc3o2)=NC1c1[nH]ncc1Cl (stereo not drawn)	-13.9	–
Cc1cc(N[S+](=O)([O-])c2ccc(NC(=O)Cc3ccc4nccnc4c3)cc2)no1	-10.7	–

— PubChem BioAssay (NCATS)
